PubChem BioAssay AID1159580 (chemical genetic matrix, 2015)
Out of some 5,500 compounds screened, about 2,000 (36%) were called active. Another 18% or so got no clear call; they are omitted. No stated cut-off is given here; in the data, active means normalized growth mostly below about 0.91 (no sharp cut-off); inconclusive means no clear call, values can overlap the other calls; inactive means mostly above about 0.92. Some of the results follow.

Experiment: chemical genetic growth profiling, strain panel (AID 1159580);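 further: tested at 20 µM; growth read once vehicle control cultures reached saturation at 30 °C; 1 = growth at the plate median or of vehicle wells; lower values mean less growth of the strain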
Details: growth OD

Measured: normalized growth

O=C(/C=C/c1ccccc1)c1c(O)cc(O)cc1O
inactive: S. cerevisiae deletion strains, locus YAL013W, strain DEP1, hits give low values 1.01 | S. cerevisiae deletion strains, locus YBR021W, strain FUR4, hits give low values 0.995 | S. cerevisiae deletion strains, locus YBR229C, strain ROT2, hits give low values 1.01 | S. cerevisiae deletion strains, locus YCL029C, strain bik1, hits give low values 1 | S. cerevisiae deletion strains, locus YDL035C, strain GPR1, hits give low values 1.02 | S. cerevisiae deletion strains, locus YDL074C, strain BRE1, hits give low values 1.02 | S. cerevisiae deletion strains, locus YDL101C, strain DUN1, hits give low values 1.01 | S. cerevisiae deletion strains, locus YDL134C, strain PPH21, hits give low values 1.02 | S. cerevisiae deletion strains, locus YDL185W, strain tfp1, hits give low values 1.01 | S. cerevisiae deletion strains, locus YDL192W, strain arf1, hits give low values 1 | S. cerevisiae deletion strains, locus YDR101C, strain arx1, hits give low values 0.999 | S. cerevisiae deletion strains, locus YDR150W, strain NUM1, hits give low values 1.02 | S. cerevisiae deletion strains, locus YDR162C, strain NBP2, hits give low values 1.04 | S. cerevisiae deletion strains, locus YDR318W, strain mcm21, hits give low values 0.995 | S. cerevisiae deletion strains, locus YDR388W, hits give low values 0.997 | S. cerevisiae deletion strains, locus YDR502C, strain sam2, hits give low values 1 | S. cerevisiae deletion strains, locus YEL061C, strain CIN8, hits give low values 1.01 | S. cerevisiae deletion strains, locus YER110C, hits give low values 1.01 | S. cerevisiae deletion strains, locus YER155C, strain BEM2, hits give low values 1.01 | S. cerevisiae deletion strains, locus YER167W, strain BCK2, hits give low values 1.01 | S. cerevisiae deletion strains, locus YGL078C, strain dbp3, hits give low values 1 | S. cerevisiae deletion strains, locus YGL086W, strain mad1, hits give low values 1 | S. cerevisiae deletion strains, locus YGL248W, strain PDE1, hits give low values 1.01 | S. cerevisiae deletion strains, locus YGR078C, strain PAC10, hits give low values 1.03 | S. cerevisiae deletion strains, locus YGR135W, strain pre9, hits give low values 1 | S. cerevisiae deletion strains, locus YGR229C, strain SMI1, hits give low values 1.02 | S. cerevisiae deletion strains, locus YGR252W, strain gcn5, hits give low values 0.972 | S. cerevisiae deletion strains, locus YHR030C, strain SLT2, hits give low values 1.01 | S. cerevisiae deletion strains, locus YHR079C, strain IRE1 (second series), hits give low values 0.994 | S. cerevisiae deletion strains, locus YHR094C, strain hxt1, hits give low values 1 | S. cerevisiae deletion strains, locus YHR129C, strain ARP1, hits give low values 1.01 | S. cerevisiae deletion strains, locus YHR200W, strain rpn10, hits give low values 1 | S. cerevisiae deletion strains, locus YIL066C, strain RNR3, hits give low values 1.02 | S. cerevisiae deletion strains, locus YIL073C, strain SPO22, hits give low values 1.04 | S. cerevisiae deletion strains, locus YIL125W, strain kgd1, hits give low values 1 | S. cerevisiae deletion strains, locus YIR030C, strain dcg1, hits give low values 0.999 | S. cerevisiae deletion strains, locus YJL095W, strain BCK1, hits give low values 1.01 | S. cerevisiae deletion strains, locus YJL134W, strain LCB3, hits give low values 1.01 | S. cerevisiae deletion strains, locus YJL168C, strain set2, hits give low values 0.993 | S. cerevisiae deletion strains, locus YJL187C, strain SWE1 (second series), hits give low values 1.01 | S. cerevisiae deletion strains, locus YJR043C, strain POL32, hits give low values 0.998 | S. cerevisiae deletion strains, locus YJR075W, strain HOC1, hits give low values 1.01 | S. cerevisiae deletion strains, locus YKL009W, strain mrt4, hits give low values 1.01 | S. cerevisiae deletion strains, locus YKL068W, hits give low values 1 | S. cerevisiae deletion strains, locus YKL085W, strain MDH1 (second series), hits give low values 1 | S. cerevisiae deletion strains, locus YKL085W, strain MDH1, hits give low values 1 | S. cerevisiae deletion strains, locus YKL190W, strain CNB1, hits give low values 1.01 | S. cerevisiae deletion strains, locus YKR001C, strain vps1, hits give low values 1.01 | S. cerevisiae deletion strains, locus YLR039C, strain RIC1, hits give low values 1.04 | S. cerevisiae deletion strains, locus YLR058C, strain SHM2, hits give low values 1.01 | S. cerevisiae deletion strains, locus YLR102C, strain apc9, hits give low values 0.998 | S. cerevisiae deletion strains, locus YLR262C, strain YPT6, hits give low values 1.06 | S. cerevisiae deletion strains, locus YLR268W, strain sec22, hits give low values 0.989 | S. cerevisiae deletion strains, locus YLR330W, strain CHS5, hits give low values 1.01 | S. cerevisiae deletion strains, locus YLR342W, strain FKS1 (second series), hits give low values 1 | S. cerevisiae deletion strains, locus YLR371W, strain rom2, hits give low values 0.997 | S. cerevisiae deletion strains, locus YLR418C, strain cdc73, hits give low values 0.992 | S. cerevisiae deletion strains, locus YML016C, strain PPZ1, hits give low values 1.01 | S. cerevisiae deletion strains, locus YML032C, strain rad52, hits give low values 1 | S. cerevisiae deletion strains, locus YML124C, strain tub3, hits give low values 1.01 | S. cerevisiae deletion strains, locus YMR078C, strain ctf18, hits give low values 1 | S. cerevisiae deletion strains, locus YMR223W, strain ubp8, hits give low values 0.995 | S. cerevisiae deletion strains, locus YMR263W, strain SAP30, hits give low values 1.02 | S. cerevisiae deletion strains, locus YMR307W, strain GAS1, hits give low values 0.915 | S. cerevisiae deletion strains, locus YNL067W, strain RPL9B, hits give low values 1.01 | S. cerevisiae deletion strains, locus YNL128W, strain TEP1, hits give low values 1.02 | S. cerevisiae deletion strains, locus YNL153C, strain GIM3, hits give low values 1.03 | S. cerevisiae deletion strains, locus YNL233W, strain BNI4, hits give low values 1.02 | S. cerevisiae deletion strains, locus YNL250W, strain rad50, hits give low values 1.01 | S. cerevisiae deletion strains, locus YNL271C, strain bni1, hits give low values 1 | S. cerevisiae deletion strains, locus YNL298W, strain CLA4, hits give low values 1.01 | S. cerevisiae deletion strains, locus YNL307C, strain MCK1, hits give low values 1.01 | S. cerevisiae deletion strains, locus YNL322C, strain KRE1, hits give low values 1.01 | S. cerevisiae deletion strains, locus YNR052C, strain pop2, hits give low values 0.998 | S. cerevisiae deletion strains, locus YOL006C, strain TOP1, hits give low values 1.05 | S. cerevisiae deletion strains, locus YOL012C, strain htz1 0.787 | S. cerevisiae deletion strains, locus YOL147C, strain pex11, hits give low values 1.01 | S. cerevisiae deletion strains, locus YOR061W, strain CKA2, hits give low values 1.01 | S. cerevisiae deletion strains, locus YOR069W, strain VPS5, hits give low values 1.01 | S. cerevisiae deletion strains, locus YOR136W, strain idh2, hits give low values 0.995 | S. cerevisiae deletion strains, locus YOR144C, strain elg1, hits give low values 1 | S. cerevisiae deletion strains, locus YOR184W, strain ser1, hits give low values 1.01 | S. cerevisiae deletion strains, locus YOR316C, strain cot1, hits give low values 0.996 | S. cerevisiae deletion strains, locus YPL055C, strain LGE1, hits give low values 1.05 | S. cerevisiae deletion strains, locus YPL241C, strain CIN2, hits give low values 1.01 | S. cerevisiae deletion strains, locus YPR119W, strain clb2, hits give low values 0.997 | S. cerevisiae deletion strains, locus YPR141C, strain kar3, hits give low values 1.01 | S. cerevisiae deletion strains, locus YPR163C, strain tif3, hits give low values 1 | S. cerevisiae deletion strains, locus YPR167C, strain met16, hits give low values 0.998 | S. cerevisiae deletion strains, strain wtn01, hits give low values 1.01 | S. cerevisiae strains, strain wild type, hits give low values 1.01
